Screens from PubChem.
VDR inhibitor – blocks the human vitamin D receptor; VDR-SRC2-3 peptide fluorescence polarization, 2 h; P11473; 0.93% of 400,000 active; Potency, µM, for inactives: max response, negative = inhibition, actives largely listed as inhibitors
Target sequence (P11473 whole entry, looked up): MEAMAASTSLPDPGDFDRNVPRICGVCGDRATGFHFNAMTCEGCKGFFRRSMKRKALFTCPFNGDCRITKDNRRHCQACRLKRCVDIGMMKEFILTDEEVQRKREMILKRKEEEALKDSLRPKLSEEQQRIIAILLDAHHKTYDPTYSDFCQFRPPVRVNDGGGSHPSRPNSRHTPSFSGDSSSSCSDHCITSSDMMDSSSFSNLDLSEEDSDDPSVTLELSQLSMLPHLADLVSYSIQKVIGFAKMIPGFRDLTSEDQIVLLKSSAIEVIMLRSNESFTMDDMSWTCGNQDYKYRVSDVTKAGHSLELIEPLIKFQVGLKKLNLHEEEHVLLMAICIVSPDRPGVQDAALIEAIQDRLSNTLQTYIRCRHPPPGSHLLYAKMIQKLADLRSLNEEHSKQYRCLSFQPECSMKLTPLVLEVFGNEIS
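Measured by FP: displacement of SRC2-3 coactivator peptide from VDR by library compounds, following a two-hour ambient incubation.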
Sfp PPTase inh – blocks B. subtilis Sfp PPTase activity; Biochemical Sfp PPTase activity, qHTS; Potency, µM, inactives show largest response in the series, negative = inhibition, most hits filed as inhibitors; 3.5% of 310,000 active; AID 1490;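 further: the enzyme is Sfp with the accession as filed and its product quenches rhodamine fluorescence; 0% = enzyme reaction without inhibitor and -100% = no enzyme wells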
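Sfp 15 nM + cpd, 15 min RT; start w/ rhodamine-CoA 5 uM, BHQ-2-YbbR 12.5 uM (final); 50 mM Hepes pH 7.6, 10 mM MgCl2, 0.01% NP-40, 0.01% BSA; read 525/598 nm at 0 and 30 min.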
Tau fluor cs – counter-screen for tau fibril formation inhibitors | tau K18 P301L Alexa594 fluorescence, heparin fibrillization | 0.93% of 280,000 active | Potency, µM (highest dose often 57.7 µM), for inactives: at the highest dose activity change, negative = decrease; further: nearly all actives have a fitted effect of over 55% in size
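Human K18 P301L tau (15 uM unlabeled plus 0.24 uM Alexa 594-labeled, final) in 100 mM sodium acetate pH 7 was mixed with compound and 20 uM heparin and incubated 6 hr at 37 C.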
PLK1 PBD inh – blocks phosphopeptide binding to human PLK1 polo-box domain. Plk1 PBD binding of FITC phosphopeptide, fluorescence polarization. Potency, µM, for the others: max response, negative = inhibition, most hits filed as inhibitors. 2.8% of 360,000 active. AID 720504; further: series mostly up to about 57 µM; nearly all actives have a fitted effect of over 65% in size
Tau ThT inhib – blocks human tau fibril formation measured by thioflavin T; recombinant tau K18 P301L (four-repeat tau fragment), heparin-induced fibrillization, ThT fluorescence; Potency, µM (top dose mostly 57.4 µM), without a hit: at the top dose activity, negative = inhibition, hits mostly inhibitors; 2.1% of 270,000 active; AID 1460; further: nearly all actives have a fitted effect of over 55% in size
Target sequence (P10636 561-689 P618L limits assumed): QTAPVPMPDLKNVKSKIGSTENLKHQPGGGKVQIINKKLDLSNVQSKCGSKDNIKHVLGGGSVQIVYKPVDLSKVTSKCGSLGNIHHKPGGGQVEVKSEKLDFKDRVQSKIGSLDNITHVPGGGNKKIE
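K18 P301L tau (15 uM + 0.24 uM Alexa 594-tagged), heparin 20 uM, NaOAc pH 7, 6 h 37 C; ThT 30 uM, 1 h RT, ex 450/em 510 nm.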
Tau FP inhib – inhibitors of human tau fibril formation. K18 P301L tau heparin fibrillization, Alexa594 FP, 6 h. Potency, µM (doses to about 57.7 µM), for the others: at the highest dose activity, negative = inhibition, hits mostly inhibitors. 0.39% of 280,000 active. AID 1468; further: nearly all actives have a fitted effect of over 55% in size
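Human tau K18 […] P301L fragment, 15 uM unlabeled plus 0.24 uM Alexa 594-labeled tau (final), with compound and 20 uM heparin in 100 mM sodium acetate pH 7; 6 hr at 37 C, then Alexa 594 FP read.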
The depositor's hits bear a star; ? = inconclusive; . = no result given; [ ] = another dose, or the depositor's remark. Compounds with a hit are over-represented: about 6% of the library has one in this group of screens. The call rests on the fitted dose curve; in most records, active means well fitted curve in the direction sought with a large enough effect; inconclusive means small, poorly fitted or top-dose-only effect, or another doubt; inactive means no such curve, though single readings can be large; an effect the other way counts as inactive or inconclusive. Unless noted, on the % scale 0 is the no-effect control and ±100 the full control effect; potency means the concentration at half of the fitted maximal effect.

SMILES	VDR inhibitor	Sfp PPTase inh	Tau fluor cs	PLK1 PBD inh	Tau ThT inhib	Tau FP inhib
COC(=O)C1=CO[C@@H](C)[C@@H]2CN3CCc4c([nH]c5ccccc45)[C@@H]3C[C@H]12	2%	-7%	.	.	.	.
O=C(Oc1c(Br)cc(C(=S)N2CCOCC2)cc1Br)c1ccc(Cl)cc1	?	-69%	-16%	6.7µM*	?	-14%
CCOc1ccc(N2CSC(=S)N(c3ccc(OCC)cc3)C2)cc1	-3%	35µM*	-12%	6%	?	-2%
CC(C)(C)OC(=O)NCCCC1=CC2=CC(=O)C(C)(OC(=O)c3cnc4ccccc4n3)C(=O)C2=CO1 (stereo not given)	-24%	-15%	-10%	.	-17%	-3%
COc1cc(/C=C/C(=O)OCC(=O)Nc2cc(S(=O)(=O)N3CCCCC3)ccc2C)ccc1O	5%	15%	?	-10%	-5%	10%
O=C(NC1CCCC1)c1ccc2c(c1)N(Cc1ccccc1F)C(=O)c1ccccc1S2	19%	.	-1%	.	4%	-5%
N#C/C(=C(/O)CN1CCCC1)c1nc(-c2ccccc2)cs1	5%	32µM*	-9%	0%	-16%	2%
CCOC(=O)/C=C(\C)Sc1cc(O)c2ccccc2c1O	20µM*	7.9µM*	?	11µM*	1.8µM*	4.5µM*
CN(C)c1ccc(CNC(=O)CN2C(=O)C3CCCCN3c3ccc(C(=O)N4CCCC4)cc32)cc1 (stereo not given)	4%	.	-5%	.	-9%	-3%
CC1CN(C(=O)N2CCC(C(=O)NCc3ccccc3F)CC2)c2cc(Cl)ccc2O1 (stereo not given)	5%	.	1%	.	-1%	3%
Cc1cc(Nc2cccc(Cl)c2)nc2ccc(NC(=O)Cc3ccc(Cl)cc3)cc12	16%	.	3.5µM*[quencher]	.	?	?
COc1ccc2c(c1)C(=NN)c1cc(OC)ccc1-2	2%	8%	?	1%	10µM*	0%
CC1=NOC(=O)/C1=C/c1ccc(O)cc1	?	40µM*	6%	9.5µM*	-7%	4%
CCOC(=O)c1c(C)[nH]c(C(=O)CSc2ccccc2)c1C	14%	-3%	4%	-8%	-2%	4%
COc1cc2c(cc1OC)C1=NC(=O)CN1C(SCc1ccccc1)=N2	-8%	?	-18%	27µM*	?	4%
Cc1ccc(Cl)cc1N1CCN(C(=O)c2cc(S(=O)(=O)N3CCCCC3)cn2C)CC1	3%	.	-5%	.	-8%	-11%
COc1cc(/C=N/NC(=Nc2ccc(C)cc2)c2nc3ccccc3s2)ccc1O	19%	-15%	11µM*[quencher]	-3%	?	16%
Nc1nnnn1CC(=O)N/N=C/c1ccccn1	-7%	35µM*	-11%	1%	-13%	-12%
O=C(CCCOc1ccc(Cl)cc1Cl)N1CCc2ccccc2C1	3%	18µM*	-13%	-5%	-15%	-3%
O=[N+]([O-])c1ccc(Sc2ncccn2)c([N+](=O)[O-])c1	-7%	-16%	6.3µM*[quencher]	-11%	13µM*	?
COc1ccccc1C1CC(c2ccc(Cl)cc2)Nc2ncnn21 (stereo not given)	-20%	-2%	4%	27µM*	3%	9%
N#Cc1c(NC(=O)c2cnccn2)sc2c1CCCC2	-2%	25µM*	-29%	27µM*	?	-12%
Oc1ccc(N2CCN(CC(O)c3ccccc3)CC2)cc1 (stereo not given)	9%	50µM*	.	-3%	.	.
CCOc1ccc2c(c1)n([O-])c1c([n+]2=O)CCCC1	-11%	20µM*	-22%	-22%	20µM*	?
CCOC(=O)c1ccc(NC(=O)N2CCOc3ccccc32)cc1	16%	.	-16%	.	18%	?
SMILES	VDR inhibitor	Sfp PPTase inh	Tau fluor cs	PLK1 PBD inh	Tau ThT inhib	Tau FP inhib
O=S(=O)(NCc1ccc(F)cc1)c1ccc2[nH]c3c(c2c1)CCCC3	5%	.	13µM*[quencher]	.	-5%	10%
COc1ccccc1C(=O)Oc1c(Sc2ccccc2)c(C)nn1-c1ccccc1	-30%	.	-15%	.	?	-14%
COc1cc(/C=N/N=C2/SCC(=O)N2c2ccc(O)cc2)ccc1O	18µM*	7%	-6%	3µM*	-9%	2%
CC(=O)c1c(C)[nH]c(C(=O)N2CCCCCC2)c1C	-28%	5%	3%	2.7µM*	-2%	2%
Cc1cccc(C)c1NC(=O)C1(C)CN(S(C)(=O)=O)CC(=O)N1Cc1ccco1 (stereo not given)	.	.	.	-2%	.	.
CCOC(=O)c1ccc(Oc2cn[nH]c2-c2ccc(O)cc2O)cc1	15%	0%	13µM*[quencher]	6%	?	?
CCCn1c(C)nc2c(NCC3CCCN3CC)nc(C)nc21 (stereo not given)	.	21%	-4%	.	-2%	-4%
CCCC(C)NC(=O)c1cc(C(=O)OC)cc([N+](=O)[O-])c1 (stereo not given)	-8%	-2%	7%	-5%	11%	-3%
CCn1cc2nc(SCc3cc(C)ccc3C)n(Cc3ccc(C)cc3)c(=O)c2n1	7%	.	-7%	.	-6%	0%
COc1ccc(S(=O)(=O)c2c(Nc3c(C)cccc3C)sc(C(=O)c3ccc(F)cc3)c2N)cc1	4%	.	-3%	.	3%	-3%
COc1ccc(N2CCN(C(=O)CN3C(=O)COc4ccc(S(=O)(=O)N5CCC(C)CC5)cc43)CC2)cc1	12%	.	-14%	.	-14%	6%
COc1ccccc1C(=O)Nc1ccc2c(c1)n(C)c(=O)n2C	-3%	13%	.	-3%	.	.
Cc1ccc(-c2cc(C(=O)NN3CCOCC3)c3cc(Br)ccc3n2)o1	-22%	25µM*	-5%	-10%	?	-4%
O=[N+]([O-])c1cccc(NNS(=O)(=O)c2ccccc2F)c1	?	?	.	21µM*	.	.
CCc1ccc(-n2nc(C)c3c(C)cc(=O)n(CC(=O)Nc4ccccc4C(=O)OC)c32)cc1	14%	.	1%	.	-9%	7%
Cc1cc(C)c(NC(=O)CNC(=O)CNC(=O)C2CCCCC2)c(C)c1	-2%	.	.	-16%	.	.
Cc1cc(C)c(NC(=O)CSc2n[nH]c(-c3ccccc3Cl)n2)c(C)c1	15%	.	-7%	.	-10%	2%
Cc1ccc2nc(-c3ccccc3N)[nH]c2c1	?	3%	?	30µM*	?	-2%
N=C1/C(=C\c2ccc(-c3cccc(C(=O)O)c3)o2)C(=O)N=C2SC=C(c3ccccc3)N12	-15%	1%	-8%	?	2.5µM*	8%
CC(=O)Nc1ccc(OCCOc2ccc(NC(C)=O)cc2)cc1	-3%	6%	.	-2%	.	.
Cc1[nH]n(-c2ccc(F)cc2)c(=O)c1/C=N/c1sc2c(c1C#N)CCCC2	4%	8%	-13%	?	?	3%
COc1cccc(CNC(=O)CN2C(=O)N(c3cc(C)ccc3C)S(=O)(=O)c3ccccc32)c1OC	9%	.	-15%	.	4%	-5%
C/C(=N\Nc1ccc(Cl)c(C(=O)O)c1)c1ccc(Br)s1	-22%	-24%	.	24µM*	.	.
